Six1-Eya2 blk: Six1/Eya2 interaction inhibition; Q15475+O00167; AlphaScreen GST-Six1/His-Eya2 binding, biochemical; stronger effect = lower value; activity change, % (no concentration beside the values); 360,000 tested, 0.56% active; AID 651725; in the data active means activity change below about -65%; inconclusive means mostly about -30% to -63%; further: on the % scale 0 is the no-effect control and ±100 the full control effect
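Six1/Eya2 binding was read as AlphaScreen signal after compounds were pinned into GST-Six1 plus His-tagged Eya2 (5X stock 250/500 nM) in pH 8.0 Tris/NaCl/TCEP buffer, beads added, then incubated 1 h, 37 C, dark.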
JMJD2A Tudor: blocks the human JMJD2A Tudor domain. 390,000 tested, 4.4% active. AlphaScreen JMJD2A-Tudor / H3K4me3 peptide binding. O75164. Potency, µM (doses to about 114 µM), for inactives: at the highest dose activity change, negative = inhibition, most hits filed as inhibitors; further: potency means the concentration at half of the fitted maximal effect; on the % scale 0 is the no-effect control and ±100 the full control effect; nearly all actives have a fitted effect of over 50% in size
HP1b chromo inh: blocks HP1-beta chromodomain binding to methylated histone tails | AID 540317 | Potency, µM (titrated, usually from 114 µM), inactives show at the top dose activity change, negative = inhibition, usual class: inhibitors | P83916 | AlphaScreen HP1-beta / biotin-H3K9me3 peptide binding | 390,000 tested, 0.56% active; further: potency means the concentration at half of the fitted maximal effect; nearly all actives have a fitted effect of over 70% in size
Target sequence (P83916 whole entry, looked up): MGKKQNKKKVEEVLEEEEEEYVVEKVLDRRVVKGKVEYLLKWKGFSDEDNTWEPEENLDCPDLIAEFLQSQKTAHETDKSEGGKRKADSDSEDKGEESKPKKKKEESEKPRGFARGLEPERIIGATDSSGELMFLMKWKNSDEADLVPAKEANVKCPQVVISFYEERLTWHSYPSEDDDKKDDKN
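HP1-beta protein (50 nM final) preincubated 30 min at room temperature with biotinylated H3(1-18)K9me3 peptide (50 nM) in PBS pH 7.4, 0.01% Tween-20, then compound added for 30 min. AlphaScreen streptavidin donor/nickel chelate acceptor beads (10 ug/mL final), 30 min dark, luminescence read.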
BAZ2B inh: blocks human BAZ2B | AlphaScreen BAZ2B-H3K14Ac peptide displacement | Potency, µM (highest dose often 114 µM), for the others: at the highest dose activity change, negative = inhibition, hits mostly inhibitors | AID 504333 | 360,000 tested, 4.4% active | Q9UIF8; further: potency means the concentration at half of the fitted maximal effect; on the % scale 0 is the no-effect control and ±100 the full control effect; nearly all actives have a fitted effect of over 60% in size
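Inhibition is scored as reduced AlphaScreen emission. The BAZ2B/b-H3(5-23)K14Ac complex (50 nM each) in PBS pH 7.4, 0.01% Tween-20 meets compound (up to 110 uM) for 30 min at RT before bead addition.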
CtBP-E1A blk: inhibitors of CtBP/E1A interaction; AlphaScreen GST-E1A/His-CtBP binding, 1536-well; stronger effect = lower value; activity change, % (concentration not given with the values); 340,000 tested, 0.49% active; AID 651724; in the data active means activity change below about -65%; inconclusive means mostly about -30% to -63%; further: on the % scale 0 is the no-effect control and ±100 the full control effect
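AlphaScreen with 125 nM GST-E1A and 125 nM His-CtBP (5X stocks) in Tris pH 8.0, 300 mM NaCl, BSA, Tween 20, TCEP. Compounds preincubated 2 h at 37 deg C, then glutathione donor/nickel acceptor beads added for 1 h at 37 deg C in dark.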
G9a inh: blocks human histone lysine methyltransferase G9a. Q96KQ7. G9a H3K9 monomethylation, AlphaScreen, 2 h. Potency, µM (series often up to 102 µM), without a hit: top-dose activity, negative = inhibition, usual class: inhibitors. 350,000 tested, 8.8% active; further: potency means the concentration at half of the fitted maximal effect; on the % scale 0 is the no-effect control and ±100 the full control effect; nearly all actives have a fitted effect of over 75% in size
Target sequence (Q96KQ7 913-1193 limits assumed): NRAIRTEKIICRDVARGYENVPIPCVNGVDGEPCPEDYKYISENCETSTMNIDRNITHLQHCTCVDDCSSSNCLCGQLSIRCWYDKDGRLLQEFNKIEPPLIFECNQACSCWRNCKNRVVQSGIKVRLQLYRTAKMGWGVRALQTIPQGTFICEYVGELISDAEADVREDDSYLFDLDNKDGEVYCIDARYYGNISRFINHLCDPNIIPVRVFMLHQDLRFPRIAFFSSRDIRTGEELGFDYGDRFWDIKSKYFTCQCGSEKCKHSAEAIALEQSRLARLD
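G9a (20 nM) was preincubated 15 min with compound, then reacted 2 h at room temperature with 500 nM biotin-H3K9 peptide and 20 µM SAM. Monomethyl-H3K9 detected by AlphaScreen using anti-H3K9me1 antibody.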
* = called active by the depositor; ? = inconclusive; nt = no result given; ! = not confirmed by another sample; [ ] = another dose, or the depositor's remark. A selection: hits, their analogues and other compounds. The true share with any hit is near 10%. Unless noted, the call rests on the fitted dose curve; in most records, active means well fitted inhibition curve with a large enough effect; inconclusive means small, poorly fitted or top-dose-only effect; inactive means no such curve, though single readings can be large or run the other way.

SMILES	Six1-Eya2 blk	JMJD2A Tudor	HP1b chromo inh	BAZ2B inh	CtBP-E1A blk	G9a inh
CCOc1cccc2sc(N(CCN(C)C)C(=O)/C=C/c3cccs3)nc12	-2.6	44.7µM*	-10.1%	?	-1.1	-15.3%
C(=N\Nc1nc(-c2ccccc2)cs1)/c1cccs1	-19.3	-34.2%	-23.6%	?	-16.7	14.1µM*
COc1ccc(Br)cc1CN1CCN(Cc2c[nH]c3ccccc23)CC1	-12.7	2.82µM*	?	14.1µM*	6.2	8.91µM*
COc1cccc(C2C(C(=O)/C=C/c3ccco3)=C(O)C(=O)N2CCN2CCOCC2)c1 (stereo unspecified)	-7.2	-30.8%	28.5%	nt	-1.9	50.1µM*
CC(=O)N1CCc2cc(Br)cc(S(=O)(=O)NCc3ccccn3)c21	-0.3	79.4µM*	-7.5%	-31.3%	-1.2	?
COc1cc2nc(N3CCN(C(=O)OCc4ccccc4)C(C(=O)NC(C)(C)C)C3)nc(N)c2cc1OC (stereo unspecified)	nt	nt	nt	nt	nt	5.62µM*!
CC(C)(C)NC(=O)C(c1ccco1)N(C(=O)Cn1nnc(-c2ccc(F)cc2)n1)c1cccc(F)c1 (stereo unspecified)	1.8	-30.1%	4.2%	4.5%	-2.5	-4.5%[59 µM]
CC1CN(C(=O)c2ccc(C(=O)c3ccccc3)cc2)CC(C)O1 (stereo unspecified)	3.1	-12.9%	29.8%	4.4%	6.5	0.0%[59 µM]
CC1(C(=O)NS(=O)(=O)c2ccc(Cl)cc2)CCN1C(=O)Cc1ccsc1 (stereo unspecified)	0.0	nt	nt	nt	-1.5	nt
O=C(NC1CC1)C1CCN(S(=O)(=O)c2cc([N+](=O)[O-])ccc2Cl)CC1	-12.7	8.91µM*	7.1%	31.6µM*	-0.1	?
CCOc1ccccc1NC(=O)Cn1ccn(Cc2ccc(C)cc2)c(=O)c1=O	nt	-25.7%	-2.1%	-32.4%	nt	-17.3%[59 µM]
N#Cc1cc2c(=O)n3ccccc3nc2n(-c2nnc(SCc3ccccc3Cl)s2)c1=O	nt	11.7%	53.0%	7.1%	nt	0.4%[59 µM]
O=C(N/N=C/c1cn(-c2cccs2)nc1-c1ccccc1)c1ccccc1O	-77.5*	-0.3%	50.7%	-12.2%	-76.1*	5.7%
Cc1ccc(S(=O)(=O)NCCCCCC(=O)NCCc2ccccc2)cc1	-6.4	-1.0%	9.9%	-23.6%	nt	-32.5%
COc1ccc(C2CC3(CC(C)(C)NC(=S)N3)Oc3cc(O)cc(C)c32)cc1 (stereo unspecified)	-16.0	-34.9%	-4.2%	?	-5.9	-12.3%[59 µM]
O=c1[nH]c2cc3c(cc2cc1CN(Cc1ccccc1)Cc1nnnn1Cc1ccco1)OCCO3	-19.1	?	-20.5%	nt	-7.8	25.1µM*
CC(=O)Nc1ccc(C=NNc2ccc(S(=O)(=O)Nc3ccccc3C(=O)O)cc2[N+](=O)[O-])cc1	-21.6	50.1µM*	?	nt	?	nt
CCOc1ccccc1C(=O)Nc1ccc2nc3c(c(Nc4ccc(OC)c(OC)c4)c2c1)CCCC3	nt	?	-22.0%	-35.2%	nt	-29.2%[59 µM]
COc1ccc(C(=O)N/C(=C/c2ccco2)C(=O)N2CCCCCC2)cc1	-3.2	-22.6%	20.8%	?	-1.6	35.5µM*
COC(=O)c1csc(-c2ccc(CO)o2)n1	2.4	nt	nt	nt	0.7	nt
CCCC(=O)NC(c1ccc2c(c1)OCO2)c1cc(Cl)c2cccnc2c1O (stereo unspecified)	-76.9*	-13.0%	36.3%	5.2%	-77.6*	28.7%[59 µM]
COC(Cn1c2c(c3cc(C)ccc31)CCCC2NCc1ccccc1)OC (stereo unspecified)	-12.5	?	3.9%	39.8µM*	nt	44.7µM*
O=C(C[n+]1cc(Br)cc2ccccc21)c1ccc(Br)cc1	-8.1	?	4.6%	-34.1%	-6.9	28.2µM*
CC(C)CC(=O)NC1(C(F)(F)F)C(=O)Nc2c1c(=O)n(C)c(=O)n2C (stereo unspecified)	3.5	-6.8%	-2.5%	8.1%	12.2	4.4%[59 µM]
CCC1(c2ccc(F)cc2)NC(=O)N(CC(=O)NC2CCCC(C)C2C)C1=O (stereo unspecified)	6.6	-4.2%	24.8%	nt	-23.4	nt
SMILES	Six1-Eya2 blk	JMJD2A Tudor	HP1b chromo inh	BAZ2B inh	CtBP-E1A blk	G9a inh
Cn1cccc1C(=O)N1CCC2(CCCN(c3ccc(-c4ccccc4)cc3)C2)CC1	nt	nt	nt	nt	nt	-3.9%[12.7 µM]
COc1ccc2c(c1)c1c(c(=O)n(CCc3ccccc3)c(=O)n1Cc1cccc(F)c1)n2C	nt	9.7%	39.3%	5.3%	nt	4.0%[59 µM]
COc1ccccc1N/C(N)=N/c1nc(CSc2ccc(C)cc2)cc(=O)[nH]1	-10.8	79.4µM*	-12.2%	-28.3%	-3.1	-0.4%
Cc1ccc(Cn2c(-n3nc(C)cc3C)nc3c2c(=O)[nH]c(=O)n3C)cc1	-2.3	-3.2%	28.1%	-3.9%	5.0	-1.2%
O=C(CNC(=O)c1ccc(Cl)cc1)NCCCn1ccnc1	0.0	7.1%[57.1 µM]	19.2%	79.4µM*	-0.7	-36.8%
Nn1c(Nc2ccccc2)nc2sc3c(c2c1=O)CCCC3	8.1	-28.0%	-10.3%	-15.4%	3.1	-7.7%
Cc1ccc(S(=O)(=O)N2CCN(c3nn(C)c(=O)n(C)c3=O)CC2)cc1C	4.2	-8.1%	21.8%	6.2%	-7.1	-9.0%[12.7 µM]
Cc1ccc(N2CC(NC(=O)C3CCCCC3)CC2=O)cc1C (stereo unspecified)	nt	-4.5%	25.0%	2.8%	nt	5.0%[59 µM]
COc1ccc(N2CCN(C(CNS(=O)(=O)c3cccs3)c3cccnc3)CC2)cc1 (stereo unspecified)	-11.5	?	-15.0%	?	-7.8	89.1µM*
CN(C)C(=S)N=Nc1[nH]c2ccccc2c1O	-15.4	-24.8%	8.5%	-35.1%	nt	7.94µM*
CN(CCN1CCOCC1)C(=O)CC1C(=O)NCCN1Cc1ccccc1C(F)(F)F (stereo unspecified)	4.1	-10.4%	45.9%	-27.4%	1.5	44.7µM*
COc1ccc(Cl)cc1NC(=O)Cn1nnc(C(=O)NCCc2ccc(OC)c(OC)c2)c1N	-2.0	-22.4%	12.8%[57 µM]	-12.9%	nt	12.2%
O=C(c1cccs1)N1CCN(c2ccc(F)cc2)CC1	-6.2	4.8%	13.5%	-3.8%	-2.7	-8.4%[12.7 µM]
O=C(O)c1cccc(NC(=O)c2ccc(COc3ccc(Cl)cc3)cc2)c1	-2.3	-24.3%	11.1%	-21.4%	-5.1	-32.5%
COC(=O)c1cccc(Cn2c(Cl)c(/C=N/NC(=O)c3ccccc3Cl)sc2=O)c1	-29.8	-14.9%	16.8%	-10.1%	-29.4	nt
COc1ccccc1N1CCN(C(=O)c2cc(-c3ccccc3)on2)CC1	-4.1	-14.3%	23.9%	-14.9%	-2.4	16.1%[59 µM]
c1ccc(Cc2ccc(OCCN3CCOCC3)cc2)cc1	-14.7	-24.5%	20.2%	-24.6%	1.6	-9.4%
Cc1nc(Nc2ccc(Cl)cc2)c2nnn(Cc3ccccc3)c2n1	0.2	17.8µM*	-5.7%	2.0%	2.0	-4.4%
COc1cc2c(cc1OC)CN(c1nc(CN3CCOCC3)nc3sc4c(c13)CCC(C)C4)CC2 (stereo unspecified)	?	25.1µM*	?	31.6µM*	?	14.1µM*
COc1ccccc1NC(=O)c1sc2nc(N3CCOCC3)c3c(c2c1N)CC(C)(C)OC3	nt	-3.8%	21.1%	2.2%	nt	-2.2%[59 µM]
O=C(NCc1cccnc1)c1ccc2c(=O)n(CCCN3CCCC3=O)c(=S)[nH]c2c1	-1.7	?	53.8%	?	-12.6	39.8µM*
COC(=O)c1ccc(/C=N/NS(=O)(=O)c2cc(C)ccc2C)cc1	-6.7	-0.7%	48.3%	-21.4%	0.6	2.51µM*

Assay outcomes deposited in PubChem BioAssay by National Center for Advancing Translational Sciences (NCATS).
